From PubChem BioAssay (Tox21)
Several values for one entry are separate records, joined by “and”; a condition that tells them apart may be missing. Identical values can stand only once. Records with an inconclusive call do not appear. A call without a number means that no potency is given here. Where a structure was tested more than once in an assay, its records may differ in their call. Activity calls are given as the source filed them. Unless noted, calls come from the whole dose curve; as a rule, active = well fitted curve in the direction sought with a large enough effect in the repeat runs; inconclusive = weak or mixed curves; inactive = no such curve, though single readings can be large; an effect the other way counts as inactive or inconclusive.

What was measured:
[1] = qHTS assay for small molecule agonists of the p53 signaling pathway (AID 651631; calls by dose curve; note: nearly all actives have a fitted effect of over 15% in size; note: potency is the fitted concentration of half-maximal effect)
Procedure, shortened: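 Fluorescence intensity from cleaved LiveBLAzer B/G substrate (2 h, room temperature) served as the signal. Beforehand, HCT-116 reporter cells bearing p53 response elements were treated 16 h at 37 °C with DMSO-dissolved compounds.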

[2] = qHTS assay for small molecules that induce genotoxicity in human embryonic kidney cells expressing luciferase-tagged ATAD5 (AID 651632); note: nearly all actives have a fitted effect of over 15% in size
Procedure, shortened: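 ATAD5-luc HEK293T, 2,000 cells/well; cpd or DMSO pin-transferred; 16 hr, 37C/5% CO2; Amplite 30 min RT; luminescence.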

[3] = qHTS assay for small molecule agonists of the p53 signaling pathway - cell viability (AID 651633; calls by dose curve; note: nearly all actives have a fitted effect of over 30% in size; note: potency is the fitted concentration of half-maximal effect)
Procedure, shortened: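 p53RE-bla cells, seeded at 4,000 per well and rested 5 h at 37 C/5% CO2, received compounds in DMSO for 16 h at 37 C. CellTiter-Glo was then added, and luminescence was read after 30 min at room temperature to gauge cytotoxicity.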

[4] = qHTS assay for small molecules that induce genotoxicity in human embryonic kidney cells expressing luciferase-tagged ATAD5 - cell viability (AID 651634; calls by dose curve; note: nearly all actives have a fitted effect of over 25% in size; note: potency is the fitted concentration of half-maximal effect)
Procedure, shortened: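 Fluorescence from CellTiter-Fluor, reporting protease activity within live cells, served as the viability read-out. HEK293T cells carrying luciferase-tagged ATAD5 had been treated with compound for 15.5 hr at 37C.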

[5] = qHTS assay for small molecule disruptors of the mitochondrial membrane potential (AID 720635); note: potency is the fitted concentration of half-maximal effect
Procedure, shortened: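 HepG2 cells (2,000/well) attached overnight at 37C, then took compound for 1 hr at 37C, 5% CO2. Mito-MPS dye was added for 30 min; fluorescence was read at 490/535 nm (monomers) and 540/590 nm (aggregates).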

[6] = qHTS assay to test for compound auto fluorescence at 590 nm (red) in HepG2 cells (AID 720674); note: potency is the fitted concentration of half-maximal effect
Procedure, shortened: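 Rose Bengal sodium served as the red fluorophore standard. HepG2 monolayers (overnight attachment, MEM with 10% FBS) were exposed to test compounds for 1 hr at 37 C and read at Ex 540/Em 590 nm.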

[7] = qHTS assay to test for compound auto fluorescence at 535 nm (green) in HepG2 cells (AID 720675)
[8] = qHTS assay to test for compound auto fluorescence at 460 nm (blue) in HEK293 cells (AID 720678)
Procedure, shortened: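 Blue read-out at excitation 405 nm and emission 460 nm follows overnight compound exposure of HEK293 cells at 37C in 5% CO2. Activity is given as auto fluorescence equivalency to triamterene.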

[9] = qHTS assay to test for compound auto fluorescence at 590 nm (red) in HEK293 cells (AID 720679); note: potency is the fitted concentration of half-maximal effect
Procedure, shortened: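 Red channel, Ex/Em 540/590nm; signal expressed as equivalency to Rose Bengal sodium. HEK293, 2,000 cells/well, 10% dialyzed FBS; 23 nL compound pinned after 4-5 hr attachment; overnight 37C/5% CO2 before reading.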

[10] = qHTS assay to test for compound auto fluorescence at 535 nm (green) in HEK293 cells (AID 720680)
[11] = qHTS assay to test for compound auto fluorescence at 460 nm (blue) in HEK293 cell free culture (AID 720681)
Procedure, shortened: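 Test compounds were pinned into cell-free culture medium (DMEM with 10% FBS) and fluorescence was read directly at Ex/Em 405/460 nm. Signals were expressed as fluorescence equivalents of triamterene, with DMSO vehicle as control.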

[12] = qHTS assay to test for compound auto fluorescence at 535 nm (green) in HEK293 cell free culture (AID 720682)
Procedure, shortened: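 Intrinsic compound fluorescence is measured in culture medium containing 10% FBS, with excitation at 485 nm and detection at 535 nm, referenced to fluorescein.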

[13] = qHTS assay to test for compound auto fluorescence at 590 nm (red) in HEK293 cell free culture (AID 720683); note: potency is the fitted concentration of half-maximal effect
Procedure, shortened: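 Tox21 10K library compounds were pinned into cell-free DMEM with 10% FBS and fluorescence was read at excitation 540 nm. Activity is expressed as Rose Bengal sodium equivalency.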

[14] = qHTS assay to test for compound auto fluorescence at 590 nm (red) in HepG2 cell free culture (AID 720684); note: potency is the fitted concentration of half-maximal effect
Procedure, shortened: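 Measured in medium alone (MEM containing 10% FBS) following pintool addition of compound; emission at 590 nm with 540 nm excitation, referenced to Rose Bengal sodium.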

[15] = qHTS assay to test for compound auto fluorescence at 535 nm (green) in HepG2 cell free culture (AID 720686)
[16] = qHTS assay to test for compound auto fluorescence at 460 nm (blue) in HepG2 cells (AID 720687)
Procedure, shortened: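 Cells (2,000/well in MEM with 10% FBS) attached overnight at 37 C, then were exposed to compound or DMSO for 1 hr at 37 C, 5% CO2. Fluorescence read at Ex/Em 405/460 nm, expressed as triamterene-equivalent signal.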

[17] = biological target: Glucocorticoid receptor (Homo sapiens) (UniProt P04150); test: qHTS assay to identify small molecule agonists of the glucocorticoid receptor (GR) signaling pathway (AID 720691; active = well fitted activation curve with a large enough effect in the signal ratio in the repeat runs, not every such curve was filed as active; the % refers to the signal ratio); conditions: GR-bla HeLa, beta-lactamase reporter ratio, 18 h; activation: at 62.4 µM (top of the series)
Procedure, shortened: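 Fluorescence intensity from LiveBLAzer B/G FRET substrate (2 h, room temperature) reports beta-lactamase expression driven by the glucocorticoid response element in GR-bla HeLa cells after 18 h compound exposure at 37 C.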

[18] = qHTS assay for small molecule disruptors of the mitochondrial membrane potential - cell viability (AID 720634; calls by dose curve;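 note: human HepG2 liver cancer cells; nearly all actives have a fitted effect of over 20% in size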)
Procedure, shortened: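 Cells: HepG2, 2,000/well, attached overnight. Compound 1 hr, 37 C/5% CO2. +m-MPI dye, +CellTiter-Glo 30 min RT. Readout: luminescence (ATP).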

[19] = qHTS assay to test for compound auto fluorescence at 460 nm (blue) in HepG2 cell free culture (AID 720685)
Procedure, shortened: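 Compound (23 nL) or DMSO pinned into cell-free MEM with 10% FBS; blue fluorescence read at 405/460 nm excitation/emission, expressed as auto-fluorescence equivalency to triamterene.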

[20] = biological target: Glucocorticoid receptor (Homo sapiens) (UniProt P04150); test: qHTS assay to identify small molecule antagonists of the glucocorticoid receptor (GR) signaling pathway (AID 720692; active = well fitted inhibition curve with a large enough effect in the signal ratio in the repeat runs, not every such curve was filed as active; the % refers to the signal ratio; note: potency is the fitted concentration of half-maximal effect)
Procedure, shortened: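 HeLa GR-bla cells; cmpd + dex 5 nM final, 18 h 37 C; LiveBLAzer B/G FRET substrate 2 h RT; fluorescence intensity read. Antagonist mode, qHTS.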
Tags give direction and shape of the fitted curve or compound fluorescence and quenching.

Sequence of Glucocorticoid receptor (Homo sapiens) (P04150 whole entry, looked up): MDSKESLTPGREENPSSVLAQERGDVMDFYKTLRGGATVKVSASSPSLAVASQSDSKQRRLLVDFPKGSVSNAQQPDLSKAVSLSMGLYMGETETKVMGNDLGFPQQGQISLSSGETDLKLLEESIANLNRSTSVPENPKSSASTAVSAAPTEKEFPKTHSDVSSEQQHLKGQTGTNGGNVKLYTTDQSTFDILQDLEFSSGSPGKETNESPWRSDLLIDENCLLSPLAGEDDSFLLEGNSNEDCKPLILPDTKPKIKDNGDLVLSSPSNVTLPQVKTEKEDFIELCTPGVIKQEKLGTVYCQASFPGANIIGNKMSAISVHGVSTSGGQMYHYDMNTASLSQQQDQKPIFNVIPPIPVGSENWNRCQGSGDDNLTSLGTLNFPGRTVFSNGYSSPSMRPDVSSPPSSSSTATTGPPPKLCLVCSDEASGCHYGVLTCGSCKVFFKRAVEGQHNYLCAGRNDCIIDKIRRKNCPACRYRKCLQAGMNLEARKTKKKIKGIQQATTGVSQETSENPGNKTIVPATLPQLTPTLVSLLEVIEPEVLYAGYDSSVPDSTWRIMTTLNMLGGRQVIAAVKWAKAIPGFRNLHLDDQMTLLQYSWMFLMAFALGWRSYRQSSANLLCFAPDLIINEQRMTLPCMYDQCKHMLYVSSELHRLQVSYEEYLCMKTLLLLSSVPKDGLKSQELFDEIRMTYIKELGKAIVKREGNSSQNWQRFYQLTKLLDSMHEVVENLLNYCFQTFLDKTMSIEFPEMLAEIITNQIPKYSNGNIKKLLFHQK

| SMILES | Potency [1] | Potency [2] | Potency [3] | Potency [4] | Potency [5] | Potency [6] | Potency [7] | Potency [8] | Potency [9] | outcome [10] | Potency [11] | outcome [12] | Potency [13] | Potency [14] | Potency [15] | Potency [16] | Potency [17] | Potency [18] | Potency [19] | Potency [20] |
| --- | --- | --- | --- | --- | --- | --- | --- | --- | --- | --- | --- | --- | --- | --- | --- | --- | --- | --- | --- | --- |
| CC[C@H](c1ccc(O)cc1)[C@@H](CC)c1ccc(O)cc1 | 5.07 µM (active) and 13.7 µM (active) | inactive | inactive and 54.5 µM (active) | inactive | 8.04 µM (active) and 9.69 µM (active) | inactive | inactive | inactive | inactive | inactive | inactive | inactive | inactive | inactive | inactive | inactive | inactive |  |  |  |
| O=c1[nH]cnc2nc[nH]c12 | inactive | inactive | inactive | inactive | inactive | inactive | inactive | inactive | inactive | inactive | inactive | inactive | inactive | inactive | inactive | inactive |  | inactive | inactive |  |
| COC(=O)C1=C(C)NC(C)=C(C(=O)OCC(C)C)C1c1ccccc1[N+](=O)[O-] (configuration not stated) | 26.6 µM (active) | inactive | inactive | 29.8 µM (active) and 48.6 µM (active) | 11.9 µM (active) and 43.3 µM (active) | inactive | inactive | inactive |  | inactive | inactive | inactive | inactive | inactive | inactive | inactive |  | inactive | inactive | 24.5 µM (active) |
| Cc1cccc(S(=O)(=O)O)c1C | inactive | inactive | inactive | inactive |  | inactive | inactive | inactive | inactive | inactive | inactive | inactive | inactive | inactive | inactive |  | inactive | inactive | inactive | inactive |
| NNC(=O)c1cccc(C(=O)NN)c1 | inactive | inactive | inactive | inactive |  | inactive | inactive | inactive | inactive | inactive | inactive |  | inactive | inactive | inactive | inactive | inactive | inactive | inactive |  |
| O=C(Nc1ccc(Oc2ccc(Cl)cc2)c(Cl)c1)c1cc(I)cc(I)c1O | 10.6 µM (active) | inactive | 4.22 µM (active) | inactive | 2.37 µM (active) | inactive | inactive | inactive | inactive | inactive | inactive | inactive | inactive | inactive | inactive |  |  | inactive | inactive |  |
| CCN(C(=O)c1cc(C)cc(OC[C@H](C)Nc2ccncc2)c1)C(C)C | inactive | inactive | inactive | inactive |  | inactive | inactive | inactive | inactive | inactive | inactive | inactive | inactive | inactive | inactive | inactive |  | inactive | inactive | inactive |
| COc1cc(-c2ccc(N=C=O)c(OC)c2)ccc1N=C=O | inactive | inactive | inactive | inactive |  | inactive | inactive | inactive | inactive | inactive | inactive | inactive | inactive | inactive | inactive |  |  | inactive | inactive |  |
| CSc1ccc(C(=O)c2[nH]c(=O)[nH]c2C)cc1 | inactive | inactive | inactive | inactive | inactive | inactive | inactive | inactive | inactive | inactive | inactive | inactive | inactive | inactive | inactive | inactive |  | inactive | inactive |  |
| Cc1[nH]cnc1C[C@H]1CCc2c(C)c3ccccc3n2C1=O | inactive | inactive | inactive | inactive |  | inactive | inactive | inactive | inactive | inactive | inactive |  | inactive | inactive | inactive | inactive | inactive | inactive | inactive | inactive |
| CCN1/C(=C/C=C/c2sc3ccccc3[n+]2CC)Sc2ccccc21 | 15 µM (active) | inactive | 16.8 µM (active) | 10.6 µM (active) |  | 12.6 µM (active) | inactive | inactive | 11.2 µM [fluorescent] (active) | inactive | inactive | inactive | 11.2 µM [fluorescent] (active) | 14.1 µM [fluorescent] (active) |  | inactive |  | inactive | inactive |  |
| CS(=O)(=O)CCNCc1ccc(-c2ccc3ncnc(Nc4ccc(OCc5cccc(F)c5)c(Cl)c4)c3c2)o1 | inactive | inactive | inactive | inactive | inactive | inactive | inactive | inactive | inactive | inactive | inactive | inactive | inactive | inactive | inactive |  |  | inactive |  |  |
| O=C(O)c1ccc(Cl)c(Cl)c1 | inactive | inactive | inactive | inactive |  | inactive | inactive | inactive |  | inactive | inactive |  | inactive | inactive | inactive | inactive |  | inactive | inactive |  |
